PubChem BioAssay AID708 (SRMLSC, 2007)
Hit rate of the full screen: of about 65,000 compounds, fewer than 10 were called active.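 Rule for the calls: active = at 10 µM dose, initial 340 nm absorbance at least 2 fold that of control wells; inactive = change under 2 fold.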 Not all results are given here.

Experiment: A340 optical interference by library compounds – biochemical, MLSMR library, data from PS, PMK, MK assays, artefact control, profiling panel (AID 708);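 note: initial absorbance extrapolated from kinetic A340 decline of NADH oxidation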
Conditions: compound absorbance at 340 nm, fold over control; at 10 µM; active compounds read high

Fold change, inactive:
COc1cc(OC)cc(C(=O)NCCSCc2ccco2)c1 1.02, CC(=O)NC1CC2CCCC(C1)N2CC(=O)Nc1ccccc1 (stereo not drawn) 1, COc1cc2[nH]c(=O)n(CCC(=O)NC3CCN(Cc4ccccc4)CC3)c(=O)c2cc1OC 1.06, COC(=O)c1ccc(/C=N\n2c(C)nnc2C)cc1 1.02, O=C(COc1ccccc1Cl)Nn1cnnc1 1.08, Cc1cc(-n2nc(C)cc2C)n2ncc(-c3ccccc3)c2n1 1.03, CCOC(=O)c1c(CN2CCOCC2)n(-c2ccccc2)c2ccc(O)cc12 0.98, Cc1ccc2nc(S(=O)(=O)O)[nH]c2c1 1.02, CC(=O)c1cc(C#N)c(SCC(=O)C(C)(C)C)nc1C 1.07, CC(=C1C(=O)c2ccccc2C1=O)N1CCN(c2ccccn2)CC1 1.15, CCS(=O)(=O)NCCc1ccc(OC)c(OC)c1 1.02, CCOC(=O)COc1ccc(Cl)cc1C1NC(=O)NC(C)=C1C(C)=O (stereo not drawn) 1.05, COc1ccc(-c2ccc(-c3noc(-c4ccncc4)n3)c(OC)n2)cc1 1.09, CSc1nc(O)c(Cc2ccccc2)c(=O)[nH]1 1, COc1ccccc1N1CCN(C(=O)c2c(-c3c(Cl)cccc3Cl)noc2C)CC1 0.98, Cc1cccc(OCc2nnc(SCC(=O)N3CCN(C(=O)c4ccco4)CC3)n2C)c1C 1.02, COCCn1nnnc1CN1CCC(NC(=O)Nc2cccc(OC)c2)CC1 1, CC(=O)c1c(N2CCOCC2)nc(=S)n(Cc2ccccc2)c1C 1.06, COc1cc(CO)c(C2(CO)CCCC2)cc1OC 1.04, CCOC(=O)C1=C(O)CSC1=Nc1cccc(Cl)c1 1.02, CCOC(=O)c1ccc2[nH]c(C)c(CN3CCN(C)CC3)c(=O)c2c1 1, Cc1nn(-c2ccccc2)c(CC(C)(C)C(=O)O)c1C(=O)O 1.02, COc1ccc2c(c1OC)C(=O)N(c1ncn[nH]1)C2 1.04, CC(C)(C)NC(=O)C(c1ccncc1)N(C(=O)CNC(=O)c1ccco1)c1ccc2c(c1)OCO2 (stereo not drawn) 0.98, COc1ccc(N2C(=O)C3CCCN3C2c2cc(OC)c(OC)cc2OC)cc1 (stereo not drawn) 1.01, O=C1c2ccccc2C(O)N1Cc1ccccc1Cl (stereo not drawn) 1.03, COc1cccc(C(=O)Nc2c3c(nn2-c2cccc(C)c2C)CS(=O)(=O)C3)c1OC 1.01, CCC(=O)N1CCc2cc(S(=O)(=O)NC(C(=O)N3CCc4ccccc4C3)C(C)C)ccc21 (stereo not drawn) 1
